From paper PMC12864922, “TDP-43 directly inhibits mRNA accumulation in neurites through modulation of mRNA stability”
The full ranking holds about 9,900 sequences; the median of “r (bound/input frequency ratio)” is about 0.7, and the highest 2% start at about 6.5. Many of the other results were omitted from the sample, so the highest values are more common in it than they were.

B1: ENSMUSG00000058297.2|Spock2|239:243;247:260 (ssRNA)
RNA: GGGAGUUCUACAGUCCGACGAUCGCUUCGAUAUCCGCAUGCUAUGAGGAAGAAAAGGAGACAGAAGAGGCAGGGGAGGAGGCCGAGGAGGAGGAGGGUGAGGCGGGUGAGGCAGAUGAUGGAGGCUACAUCUGGUAGAUAGCCCUCGACGGCCUCGGCAGGCCAGGGUGCCGACGGCCAGAAAGACAGGCCAGAAGAGACCUGGACAACAGCAGGCAACUUAGCAAAUGGAUCCGGAAGUCAGUGCGGAGGACCCUGGCUCCAGUGGGGGAGGACUGGGGACACACGCUACACACAUACACACCUCUUGCGGUCGCACUAGUGUGGAAUUCUCGGGUGUCAAGG
B2: ENSMUSG00000058297.11|Spock2|185:189;193:206;215:226;240:246;255:260 (ssRNA)
RNA: GGGAGUUCUACAGUCCGACGAUCGCUUCGAUAUCCGCAUGCUAUGAGGCGGGUGAGGCAGAUGAUGGAGGCUACAUCUGGUAGAUAGCCCUCGACGGCCUCGGCAGGCCAGGGUGCCGACGGCCAGAAAGACAGGCCAGAAGAGACCUGGACAACAGCAGGCAACUUAGCAAAUGGAUCCGGAAGUCAGUGCGGAGGACCCUGGCUCCAGUGGGGGAGGACUGGGGACACACGCUACACACAUACACACAUAUGAGAACACACACAUACAUGUGAGAUGUGACACACACAUGUGAGAACACACCUCUUGCGGUCGCACUAGUGUGGAAUUCUCGGGUGUCAAGG
B3: ENSMUSG00000058297.11|Spock2 (ssRNA)
RNA: GGGAGUUCUACAGUCCGACGAUCGCUUCGAUAUCCGCAUGCUAUGAGGCGGGUGAGGCAGAUGAUGGAGGCUACAUCUGGUAGAUAGCCCUCGACGGCCUCGGCAGGCCAGGGUGCCGACGGCCAGAAAGACAGGCCAGAAGAGACCUGGACAACAGCAGGCAACUUAGCAAAUGGAUCCGGAAGUCAGUGCGGAGGACCCUGGCUCCAGUGGGGGAGGACUGGGGAGUGUGGCUUGUGUGUAUGUGUGAUAUGAGAUGUGUGUGUAUGAUGUGAGAUGUGAGUGUGUGAUGUGAGAUGUGUGCUCUUGCGGUCGCACUAGUGUGGAAUUCUCGGGUGUCAAGG
B4: ENSMUSG00000058297.15|Spock2|161:165;169:182;191:202;216:222;231:240;246:260 (ssRNA)
RNA: GGGAGUUCUACAGUCCGACGAUCGCUUCGAUAUCCGCAUGCUAAGGCUACAUCUGGUAGAUAGCCCUCGACGGCCUCGGCAGGCCAGGGUGCCGACGGCCAGAAAGACAGGCCAGAAGAGACCUGGACAACAGCAGGCAACUUAGCAAAUGGAUCCGGAAGUCAGUGCGGAGGACCCUGGCUCCAGUGGGGGAGGACUGGGGACACACGCUACACACAUACACACAUAUGAGAACACACACAUACAUGUGAGAUGUGACACACACAUGUGAGAACACACAUACUGAGAACACACACACACACACUCUUGCGGUCGCACUAGUGUGGAAUUCUCGGGUGUCAAGG
B5: ENSMUSG00000058297.16|Spock2|155:159;163:176;185:196;210:216;225:234;240:260 (ssRNA)
RNA: GGGAGUUCUACAGUCCGACGAUCGCUUCGAUAUCCGCAUGCUACAUCUGGUAGAUAGCCCUCGACGGCCUCGGCAGGCCAGGGUGCCGACGGCCAGAAAGACAGGCCAGAAGAGACCUGGACAACAGCAGGCAACUUAGCAAAUGGAUCCGGAAGUCAGUGCGGAGGACCCUGGCUCCAGUGGGGGAGGACUGGGGACACACGCUACACACAUACACACAUAUGAGAACACACACAUACAUGUGAGAUGUGACACACACAUGUGAGAACACACAUACUGAGAACACACACACACACACACACACUCUUGCGGUCGCACUAGUGUGGAAUUCUCGGGUGUCAAGG
B6: ENSMUSG00000058297.15|Spock2 (ssRNA)
RNA: GGGAGUUCUACAGUCCGACGAUCGCUUCGAUAUCCGCAUGCUAAGGCUACAUCUGGUAGAUAGCCCUCGACGGCCUCGGCAGGCCAGGGUGCCGACGGCCAGAAAGACAGGCCAGAAGAGACCUGGACAACAGCAGGCAACUUAGCAAAUGGAUCCGGAAGUCAGUGCGGAGGACCCUGGCUCCAGUGGGGGAGGACUGGGGAGUGUGGCUUGUGUGUAUGUGUGAUAUGAGAUGUGUGUGUAUGAUGUGAGAUGUGAGUGUGUGAUGUGAGAUGUGUGUAUGUGAGAUGUGUGUGUGUGUGUCUCUUGCGGUCGCACUAGUGUGGAAUUCUCGGGUGUCAAGG
B7: ENSMUSG00000058297.14|Spock2 (ssRNA)
RNA: GGGAGUUCUACAGUCCGACGAUCGCUUCGAUAUCCGCAUGCUAUGAUGGAGGCUACAUCUGGUAGAUAGCCCUCGACGGCCUCGGCAGGCCAGGGUGCCGACGGCCAGAAAGACAGGCCAGAAGAGACCUGGACAACAGCAGGCAACUUAGCAAAUGGAUCCGGAAGUCAGUGCGGAGGACCCUGGCUCCAGUGGGGGAGGACUGGGGAGUGUGGCUUGUGUGUAUGUGUGAUAUGAGAUGUGUGUGUAUGAUGUGAGAUGUGAGUGUGUGAUGUGAGAUGUGUGUAUGUGAGAUGUGUGUGUCUCUUGCGGUCGCACUAGUGUGGAAUUCUCGGGUGUCAAGG
B8: ENSMUSG00000058297.16|Spock2 (ssRNA)
RNA: GGGAGUUCUACAGUCCGACGAUCGCUUCGAUAUCCGCAUGCUACAUCUGGUAGAUAGCCCUCGACGGCCUCGGCAGGCCAGGGUGCCGACGGCCAGAAAGACAGGCCAGAAGAGACCUGGACAACAGCAGGCAACUUAGCAAAUGGAUCCGGAAGUCAGUGCGGAGGACCCUGGCUCCAGUGGGGGAGGACUGGGGAGUGUGGCUUGUGUGUAUGUGUGAUAUGAGAUGUGUGUGUAUGAUGUGAGAUGUGAGUGUGUGAUGUGAGAUGUGUGUAUGUGAGAUGUGUGUGUGUGUGUGUGUGUCUCUUGCGGUCGCACUAGUGUGGAAUUCUCGGGUGUCAAGG
B9: ENSMUSG00000058297.3|Spock2|233:237;241:254 (ssRNA)
RNA: GGGAGUUCUACAGUCCGACGAUCGCUUCGAUAUCCGCAUGCUAAGAAAAGGAGACAGAAGAGGCAGGGGAGGAGGCCGAGGAGGAGGAGGGUGAGGCGGGUGAGGCAGAUGAUGGAGGCUACAUCUGGUAGAUAGCCCUCGACGGCCUCGGCAGGCCAGGGUGCCGACGGCCAGAAAGACAGGCCAGAAGAGACCUGGACAACAGCAGGCAACUUAGCAAAUGGAUCCGGAAGUCAGUGCGGAGGACCCUGGCUCCAGUGGGGGAGGACUGGGGACACACGCUACACACAUACACACAUAUGACUCUUGCGGUCGCACUAGUGUGGAAUUCUCGGGUGUCAAGG

Target: TDP-43 (Homo sapiens, UniProt Q13148 1-414)
Sequence (Q13148 whole entry): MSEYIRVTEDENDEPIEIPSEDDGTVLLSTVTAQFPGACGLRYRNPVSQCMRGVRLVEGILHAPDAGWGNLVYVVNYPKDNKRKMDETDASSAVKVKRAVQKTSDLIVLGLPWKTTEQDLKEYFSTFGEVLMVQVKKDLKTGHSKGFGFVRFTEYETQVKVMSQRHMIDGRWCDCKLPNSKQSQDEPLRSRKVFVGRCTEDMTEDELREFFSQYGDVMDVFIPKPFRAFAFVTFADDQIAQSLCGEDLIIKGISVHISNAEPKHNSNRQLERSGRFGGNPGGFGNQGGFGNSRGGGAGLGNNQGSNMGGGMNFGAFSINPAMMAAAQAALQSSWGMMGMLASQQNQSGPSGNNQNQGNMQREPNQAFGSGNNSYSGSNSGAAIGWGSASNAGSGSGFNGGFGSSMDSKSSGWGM
Test: RNA Bind-n-Seq with designed 260-mer pool; 25 mM Tris-HCl, 150 mM KCl, 3 mM MgCl2, BSA (printed 500 mg/mL), 20 units/mL SUPERase IN; pH not stated; 500 nM RNA pool, 1 h, 4 C; TDP-43 5, 50, 500 nM; high values mean tight binding
Settings: protein: recombinant; tags: SBP (GST cleaved off with PreScission; pGEX-GST-SBP)
In short: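 Streptavidin beads captured recombinant SBP-tagged TDP-43 at 5, 50 or 500 nM, and the beads were incubated for 1 h at 4 °C with 500 nM of an in vitro-transcribed pool of 260-nt 3′ UTR oligos in 25 mM Tris-HCl, 150 mM KCl, 3 mM MgCl2, BSA and SUPERase IN. After washing, bound RNA was eluted with biotin, reverse transcribed, PCR-amplified and sequenced. Binding is reported as R, the mapped-read-normalized abundance of each oligo in the bound sample divided by its abundance in the input. Two independent protein batches served as duplicates.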

Binder | binding signal
B1 | 2.26 R (bound/input frequency ratio)
B2 | 2.53 R (bound/input frequency ratio)
B3 | 8.12 R (bound/input frequency ratio)
B4 | 2.53 R (bound/input frequency ratio)
B5 | 2.54 R (bound/input frequency ratio)
B6 | 7.97 R (bound/input frequency ratio)
B7 | 8.13 R (bound/input frequency ratio)
B8 | 7.85 R (bound/input frequency ratio)
B9 | 2.67 R (bound/input frequency ratio)
